Assay results as given in PubChem BioAssay (Tox21).
Results filed as inconclusive are left out. Activity calls are given as the source filed them. Unless noted, calls follow the shape of the full dose curve.

Assays:
[1] = biological target: Peroxisome proliferator-activated receptor delta (Homo sapiens) (UniProt Q03181); test: qHTS assay to identify small molecule agonists of the peroxisome proliferator-activated receptor delta (PPARd) signaling pathway (AID 743212); also: % is scaled to controls: 0 for no effect and ±100 for the full control effect
Peroxisome proliferator-activated receptor delta (Homo sapiens), sequence (Q03181 whole entry, looked up): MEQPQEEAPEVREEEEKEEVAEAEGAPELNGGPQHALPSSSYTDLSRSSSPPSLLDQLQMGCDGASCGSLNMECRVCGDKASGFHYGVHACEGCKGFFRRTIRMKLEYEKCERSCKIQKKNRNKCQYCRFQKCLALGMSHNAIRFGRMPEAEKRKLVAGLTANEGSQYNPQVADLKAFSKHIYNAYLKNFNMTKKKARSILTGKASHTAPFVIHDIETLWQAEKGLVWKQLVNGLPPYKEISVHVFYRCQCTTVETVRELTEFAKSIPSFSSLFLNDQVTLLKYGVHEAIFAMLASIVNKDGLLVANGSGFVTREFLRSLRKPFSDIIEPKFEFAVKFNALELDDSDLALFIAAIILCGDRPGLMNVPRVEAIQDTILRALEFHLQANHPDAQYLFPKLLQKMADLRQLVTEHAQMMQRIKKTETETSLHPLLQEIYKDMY
Outline: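 Quantitative high-throughput agonist screen in a HEK293H beta-lactamase reporter line under UAS control. Compounds in DMSO, at 37 C. Fluorescence read after 2 h with FRET substrate at room temperature.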

[2] = qHTS assay to identify small molecule antagonists of the peroxisome proliferator-activated receptor delta (PPARd) signaling pathway - cell viability counter screen (AID 743213; active = well fitted curve in the direction sought with a large enough effect in the repeat runs; an effect the other way counts as inactive or inconclusive; also: % is scaled to controls: 0 for no effect and ±100 for the full control effect; nearly all actives have a fitted effect of over 50% in size)
Outline: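 PPARd-bla HEK293H cells (3000/well) got compound plus 300 nM L165041 agonist for 17 h at 37 C. Viability in the same wells came from CellTiter-Glo luminescence after 30 min at room temperature.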

[3] = biological target: Peroxisome proliferator-activated receptor delta (Homo sapiens) (UniProt Q03181); test: qHTS assay to identify small molecule antagonists of the peroxisome proliferator-activated receptor delta (PPARd) signaling pathway (AID 743215; active = well fitted inhibition curve with a large enough effect in the signal ratio in the repeat runs, not every such curve was filed as active; the % refers to the signal ratio;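 also: cells stimulated with agonist L165041 at 300 nM final during compound exposure; series mostly up to about 62 µM; % is scaled to controls: 0 for no effect and ±100 for the full control effect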)
Outline: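 With L165041 present at 300 nM final, compounds were incubated 17 h at 37 C on PPARd UAS-bla HEK293H cells. A FRET-based beta-lactamase substrate was then applied for 2 h at room temperature and fluorescence intensity recorded.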

[4] = biological target: Bile acid receptor (Homo sapiens) (UniProt Q96RI1); test: qHTS assay to identify small molecule antagonists of the farnesoid-X-receptor (FXR) signaling pathway (AID 743217; active = well fitted inhibition curve with a large enough effect in the signal ratio in the repeat runs, not every such curve was filed as active; the % refers to the signal ratio; also: % is scaled to controls: 0 for no effect and ±100 for the full control effect)
Bile acid receptor (Homo sapiens), sequence (Q96RI1 whole entry, looked up): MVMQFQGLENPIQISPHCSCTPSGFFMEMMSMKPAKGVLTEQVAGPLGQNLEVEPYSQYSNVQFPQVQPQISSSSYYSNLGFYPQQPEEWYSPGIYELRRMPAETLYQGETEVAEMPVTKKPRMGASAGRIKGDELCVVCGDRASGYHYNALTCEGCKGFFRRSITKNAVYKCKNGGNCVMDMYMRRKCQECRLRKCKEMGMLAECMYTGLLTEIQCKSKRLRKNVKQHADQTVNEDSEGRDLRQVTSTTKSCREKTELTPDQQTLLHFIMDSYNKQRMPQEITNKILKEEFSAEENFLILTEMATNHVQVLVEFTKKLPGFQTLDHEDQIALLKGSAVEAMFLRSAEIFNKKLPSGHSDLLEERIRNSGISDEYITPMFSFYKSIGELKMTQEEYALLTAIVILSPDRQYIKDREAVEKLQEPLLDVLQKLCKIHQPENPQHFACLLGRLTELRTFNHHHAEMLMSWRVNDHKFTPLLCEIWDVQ
Outline: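 In this cell-based antagonist screen, inhibition of CDCA-driven (50 uM final) UAS-beta-lactamase expression in HEK 293T cells was measured by FRET fluorescence following 16 h compound exposure at 37 °C.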

[5] = qHTS assay to identify small molecule agonists of the farnesoid-X-receptor (FXR) signaling pathway - cell viability counter screen (AID 743218; active = well fitted curve in the direction sought with a large enough effect in the repeat runs; an effect the other way counts as inactive or inconclusive; also: % is scaled to controls: 0 for no effect and ±100 for the full control effect; nearly all actives have a fitted effect of over 45% in size)
Outline: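 After 16 h at 37 C with test compounds, FXR-bla HEK 293T cells were given LiveBLAzer B/G substrate for 2 h at RT and then CellTiter-Glo; luminescence was taken after 30 min.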

[6] = biological target: Bile acid receptor (Homo sapiens) (UniProt Q96RI1); test: qHTS assay to identify small molecule agonists of the farnesoid-X-receptor (FXR) signaling pathway (AID 743220; active = well fitted activation curve with a large enough effect in the signal ratio in the repeat runs, not every such curve was filed as active; the % refers to the signal ratio; also: % is scaled to controls: 0 for no effect and ±100 for the full control effect)
Outline: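 Beta-lactamase reporter under UAS control in GeneBLAzer FXR HEK 293T cells (5000/well) measured with LiveBLAzer FRET substrate after 2 h at room temperature. Compound exposure lasted 16 h at 37C.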

[7] = qHTS assay to identify small molecule antagonists of the farnesoid-X-receptor (FXR) signaling pathway - cell viability counter screen (AID 743221; active = well fitted cell-killing curve with a large enough effect in the repeat runs, not every such curve was filed as active; also: % is scaled to controls: 0 for no effect and ±100 for the full control effect; nearly all actives have a fitted effect of over 50% in size)
Outline: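 Cytotoxicity is taken from ATP luminescence (CellTiter-Glo, 30 min, room temperature) in FXR-bla HEK 293T cells previously incubated 16 h at 37 C with compound and chenodeoxycholic acid at 50 uM final.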

[8] = biological target: Vitamin D3 receptor (Homo sapiens) (UniProt P11473); test: qHTS assay to identify small molecule agonists of the vitamin D receptor (VDR) signaling pathway (AID 743222); also: % is scaled to controls: 0 for no effect and ±100 for the full control effect
Vitamin D3 receptor (Homo sapiens), sequence (P11473 whole entry, looked up): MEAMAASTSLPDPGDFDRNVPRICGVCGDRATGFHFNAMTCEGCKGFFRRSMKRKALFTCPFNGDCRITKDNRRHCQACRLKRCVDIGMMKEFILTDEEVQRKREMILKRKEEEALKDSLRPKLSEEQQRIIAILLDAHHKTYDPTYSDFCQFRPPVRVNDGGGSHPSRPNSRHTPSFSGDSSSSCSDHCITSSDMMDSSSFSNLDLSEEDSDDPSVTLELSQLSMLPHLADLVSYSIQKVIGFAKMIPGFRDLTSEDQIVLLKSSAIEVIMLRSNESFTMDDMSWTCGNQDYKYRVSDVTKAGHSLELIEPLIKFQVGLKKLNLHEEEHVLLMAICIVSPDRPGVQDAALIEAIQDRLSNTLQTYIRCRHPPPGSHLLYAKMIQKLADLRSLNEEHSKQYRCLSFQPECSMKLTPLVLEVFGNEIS
Outline: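 VDR-bla cells were seeded, left 4 h, treated with compounds in DMSO for 16 h, incubated 2 h at RT with B/G FRET substrate, and read for fluorescence.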

[9] = qHTS assay to identify small molecule agonists of the vitamin D receptor (VDR) signaling pathway - cell viability counter screen (AID 743224; active = well fitted curve in the direction sought with a large enough effect in the repeat runs; an effect the other way counts as inactive or inconclusive; also: series mostly up to about 63 µM; % is scaled to controls: 0 for no effect and ±100 for the full control effect; nearly all actives have a fitted effect of over 50% in size)
Outline: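 Here cell health was gauged by luminescent ATP detection (CellTiter-Glo, 30 min RT) in VDR-bla cells that had been incubated with test compounds for 16 h at 37C and 5% CO2.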

[10] = qHTS assay to identify small molecule antagonists of the vitamin D receptor (VDR) signaling pathway - cell viability counter screen (AID 743225; active = well fitted curve in the direction sought with a large enough effect in the repeat runs; an effect the other way counts as inactive or inconclusive; also: % is scaled to controls: 0 for no effect and ±100 for the full control effect; nearly all actives have a fitted effect of over 50% in size)
Outline: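 Same-well multiplex: following 16 h treatment of HEK 293T cells carrying a UAS-driven beta-lactamase reporter with compound and agonist (3 nM final), and a 2 h FRET substrate step, CellTiter-Glo was added and luminescence read after 30 min.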

[11] = qHTS assay to identify small molecule agonists of the NFkB signaling pathway (AID 1159509; active = well fitted curve in the direction sought with a large enough effect in the signal ratio in the repeat runs, not every such curve was filed as active; the % refers to the signal ratio)
Outline: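 After overnight attachment, reporter cells received test compounds, DMSO or positive controls and were incubated 5 hr at 37 C. FRET substrate was then added for 1.5 hr at room temperature before dual-emission fluorescence reading.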

[12] = qHTS assay to identify small molecule agonists of the NFkB signaling pathway - cell viability counter screen (AID 1159515); also: series mostly up to about 61 µM; % is scaled to controls: 0 for no effect and ±100 for the full control effect; nearly all actives have a fitted effect of over 55% in size
Outline: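 5 hr compound treatment of NFkB-bla ME-180 cells (2,000/well, seeded overnight beforehand), followed by reporter substrate for 1.5 hr. CellTiter-Glo added afterward; luminescence after 30 min RT.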

[13] = qHTS assay to identify small molecule agonists of the endoplasmic reticulum stress response signaling pathway (AID 1159516; active = well fitted activation curve with a large enough effect in the signal ratio in the repeat runs, not every such curve was filed as active; the % refers to the signal ratio; also: % is scaled to controls: 0 for no effect and ±100 for the full control effect)
Outline: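 Reporter HeLa cells (ESRE-beta-lactamase) underwent 5 hr compound incubation at 37 C and 5% CO2 in quantitative HTS format. Detection followed 2 hr of FRET substrate loading at room temperature.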

[14] = qHTS assay to identify small molecule agonists of the endoplasmic reticulum stress response signaling pathway - cell viability counter screen (AID 1159517)
Outline: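 Counter-screen wells were identical to the reporter wells. Cells were plated at 1,500 per well and dosed for 5 hr, then read for luminescence 30 min after CellTiter-Glo addition.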

[15] = qHTS assay to identify small molecule antagonists of the retinoid-related orphan receptor gamma (ROR-gamma) signaling pathway - cell viability counter screen (AID 1159520; active = well fitted curve in the direction sought with a large enough effect in the repeat runs; an effect the other way counts as inactive or inconclusive)
Outline: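 Tet-on ROR gamma CHO cells were given compounds for 2 hr, then doxycycline hyclate at 1 uM final, and incubated 16 hr at 37 C. Viability was measured as ATP content by CellTiter-Glo luminescence.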

[16] = biological target: Nuclear receptor ROR-gamma (Homo sapiens) (UniProt P51449); test: qHTS assay to identify small molecule antagonists of the retinoid-related orphan receptor gamma (ROR-gamma) signaling pathway (AID 1159521; active = well fitted curve in the direction sought with a large enough effect in the repeat runs; an effect the other way counts as inactive or inconclusive)
Outline: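 Inducible-expression reporter assay: doxycycline (1 uM final) switched on RORγ in CHO cells bearing a ROR response element-luciferase construct, with test compounds present from 2 h beforehand. Decreased luminescence after 16 h defined antagonist activity.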

[17] = qHTS assay to identify small molecule agonists of the AP-1 signaling pathway - cell viability counter screen (AID 1159525); also: nearly all actives have a fitted effect of over 55% in size
Outline: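 AP-1-bla ME-180 cells in Opti-MEM with 0.5% dialyzed FBS, compound exposure 5 h at 37 C in 15-point titration. Viability read in the same wells as ATP content by CellTiter-Glo luminescence, normalised to tetra-n-octylammonium bromide and DMSO controls.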

[18] = qHTS assay to identify small molecule agonists of the AP-1 signaling pathway (AID 1159526); also: % is scaled to controls: 0 for no effect and ±100 for the full control effect
[19] = biological target: Retinoic acid receptor RXR-alpha (Homo sapiens) (UniProt P19793); test: qHTS assay to identify small molecule agonists of the RXR signaling pathway (AID 1159527); also: nearly all actives have a fitted effect of over 35% in size; also: potency is read from the fitted curve at half-maximal effect
Retinoic acid receptor RXR-alpha (Homo sapiens), sequence (P19793 whole entry, looked up): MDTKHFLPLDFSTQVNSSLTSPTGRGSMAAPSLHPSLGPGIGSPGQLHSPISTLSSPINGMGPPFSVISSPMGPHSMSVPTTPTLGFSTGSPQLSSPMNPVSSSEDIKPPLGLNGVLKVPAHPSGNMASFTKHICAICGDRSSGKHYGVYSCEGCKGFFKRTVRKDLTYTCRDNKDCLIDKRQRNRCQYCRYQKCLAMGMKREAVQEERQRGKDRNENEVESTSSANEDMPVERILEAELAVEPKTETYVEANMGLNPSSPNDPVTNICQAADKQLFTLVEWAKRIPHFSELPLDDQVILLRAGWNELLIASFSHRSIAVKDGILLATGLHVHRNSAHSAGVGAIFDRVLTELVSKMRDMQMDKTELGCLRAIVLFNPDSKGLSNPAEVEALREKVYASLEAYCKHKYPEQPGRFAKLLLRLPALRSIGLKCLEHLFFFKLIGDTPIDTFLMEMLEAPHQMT
Outline: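 Compounds in DMSO were added to RXR-alpha-UAS-bla HEK 293T cells kept in 2% charcoal-stripped serum, and incubated 16 hr at 37 C with 5% CO2. Reporter signal came from a 2 hr B/G FRET substrate step.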

[20] = biological target: Vitamin D3 receptor (Homo sapiens) (UniProt P11473); test: qHTS assay to identify small molecule antagonists of the vitamin D receptor (VDR) signaling pathway (AID 743223; active = well fitted inhibition curve with a large enough effect in the signal ratio in the repeat runs, not every such curve was filed as active; the % refers to the signal ratio; also: % is scaled to controls: 0 for no effect and ±100 for the full control effect)
Outline: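 Quantitative HTS in VDR-bla reporter cells stimulated with 1alpha,25-dihydroxyvitamin D3, 3 nM final. Compound exposure 16 h, 37C, 5% CO2. Read-out: beta-lactamase FRET substrate fluorescence, 2 h RT.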

NNC(N)=O
inactive: outcome [1] | Potency [2] | Potency [3] | outcome [4] | Potency [5] | outcome [6] | Potency [7] | outcome [8] | Potency [9] | Potency [10] | outcome [11] | outcome [12] | outcome [13] | Potency [14] | Potency [15] | Potency [16] | Potency [17] | outcome [18] | Potency [19]

CNC(=O)Oc1cc(C)c(N(C)C)c(C)c1
active: Potency [19] 43.7 µM
inactive: outcome [1] | Potency [2] | Potency [3] | outcome [4] | Potency [5] | Potency [7] | Potency [9] | Potency [10] | outcome [11] | outcome [12] | outcome [13] | Potency [14] | Potency [15] | Potency [16] | Potency [17] | outcome [18]

COc1ccc2c(C(=O)c3ccc(Cl)cc3)c(C)n(CC(=O)O)c2c1
inactive: outcome [1] | Potency [2] | Potency [3] | outcome [4] | outcome [6] | Potency [7] | Potency [9] | Potency [10] | outcome [11] | outcome [12] | outcome [13] | Potency [14] | Potency [15] | Potency [16] | Potency [17] | outcome [18] | Potency [19]

CCC(C(N)=O)N1CCCC1=O (centres undefined)
inactive: outcome [1] | Potency [2] | Potency [3] | outcome [4] | Potency [5] | outcome [6] | Potency [7] | outcome [8] | outcome [20] | Potency [9] | Potency [10] | outcome [11] | outcome [12] | outcome [13] | Potency [14] | Potency [15] | Potency [16] | Potency [17] | outcome [18] | Potency [19]

Cc1ccc2c(c1)C1CN(C)CCC1N2 (centres undefined)
inactive: outcome [1] | Potency [2] | Potency [3] | outcome [4] | Potency [5] | outcome [6] | Potency [7] | outcome [8] | outcome [20] | Potency [10] | outcome [11] | outcome [12] | outcome [13] | Potency [14] | activity, negative = cytotoxicity [15] 3.75% [at 19 µM] | activity change, negative = inhibition [16] 3.88% [at 19 µM] | viability change, negative = cytotoxic [17] 5.2% [at 15.8 µM] | activation [18] 8.05% [at 15.8 µM] | activation [19] -0.325% [at 15.8 µM]

CCC1(c2cccc(O)c2)CCCCN(C)C1 (centres undefined)
inactive: outcome [1] | Potency [2] | Potency [3] | Potency [5] | Potency [7] | outcome [8] | outcome [20] | Potency [9] | outcome [11] | outcome [12] | outcome [13] | Potency [14] | Potency [15] | Potency [16] | Potency [17] | outcome [18] | Potency [19]

Brc1c(Br)c(Br)c(Br)c(Br)c1Br
inactive: activation [1] 3.14% [at 5.95 µM] | viability change, negative = cytotoxic [2] -8.99% [at 6.26 µM] | ratio activity, negative = inhibition [3] -21.8% [at 6.26 µM] | viability change, negative = cytotoxic [5] 26.7% [at 5.95 µM] | activity change, negative = cytotoxicity [7] -6% [at 5.95 µM] | activity change, negative = cytotoxicity [9] 9.04% [at 5.95 µM] | activation [11] 0.368% [at 6.95 µM] | activity, negative = cytotoxic [12] -11.1% [at 6.95 µM] | activation [13] -0.555% [at 6.95 µM] | activity change, negative = cytotoxicity [14] 1.86% [at 6.95 µM] | activity, negative = cytotoxicity [15] 1.32% [at 8.39 µM] | activity change, negative = inhibition [16] 19.7% [at 8.39 µM] | viability change, negative = cytotoxic [17] -3.27% [at 6.97 µM] | activation [18] -7% [at 6.97 µM] | activation [19] 13.1% [at 6.98 µM]

C[N+]1(C)CCCCC1
inactive: outcome [1] | Potency [2] | Potency [3] | Potency [5] | Potency [7] | outcome [8] | outcome [20] | Potency [9] | outcome [11] | outcome [12] | outcome [13] | Potency [14] | Potency [15] | Potency [16] | Potency [17] | outcome [18]
active: Potency [19] 6.09 µM

O=C(O)C(Br)(Br)Br
inactive: outcome [1] | Potency [2] | Potency [5] | Potency [7] | outcome [8] | outcome [20] | Potency [9] | outcome [11] | outcome [12] | outcome [13] | Potency [14] | Potency [15] | Potency [16] | Potency [17] | outcome [18] | Potency [19]

COC(=O)c1ccc(CBr)cc1
inactive: outcome [1] | Potency [2] | Potency [3] | Potency [5] | Potency [7] | outcome [8] | outcome [20] | Potency [9] | Potency [10] | outcome [11] | outcome [12] | outcome [13] | Potency [14] | Potency [15] | Potency [16] | Potency [17] | outcome [18] | Potency [19]

C=C(Cl)CCl
inactive: outcome [1] | Potency [2] | Potency [3] | Potency [5] | Potency [7] | outcome [8] | outcome [20] | Potency [9] | Potency [10] | outcome [11] | outcome [12] | outcome [13] | Potency [14] | Potency [15] | Potency [16] | Potency [17] | outcome [18] | Potency [19]

O=c1[nH]c2ccccc2n1C1CCNCC1
inactive: outcome [1] | Potency [2] | Potency [3] | Potency [5] | Potency [7] | outcome [8] | outcome [20] | Potency [9] | outcome [11] | outcome [12] | outcome [13] | Potency [14] | Potency [15] | Potency [16] | Potency [17] | outcome [18] | Potency [19]

O=c1[nH]oc2c1CCNC2
inactive: outcome [1] | Potency [2] | Potency [3] | Potency [5] | Potency [7] | Potency [9] | Potency [10] | outcome [11] | outcome [12] | outcome [13] | Potency [14] | Potency [15] | Potency [16] | Potency [17] | outcome [18] | Potency [19]

CC(C)C(C)(N)C#N (centres undefined)
inactive: outcome [1] | Potency [2] | outcome [4] | Potency [5] | outcome [6] | Potency [7] | outcome [8] | Potency [9] | Potency [10] | outcome [11] | outcome [12] | outcome [13] | Potency [14] | Potency [15] | Potency [16] | Potency [17] | outcome [18] | Potency [19]

CC1NCCOC1c1ccccc1 (centres undefined)
inactive: outcome [1] | Potency [2] | Potency [3] | Potency [5] | Potency [7] | outcome [8] | outcome [20] | Potency [9] | Potency [10] | outcome [11] | outcome [12] | outcome [13] | Potency [14] | Potency [15] | Potency [16] | Potency [17] | outcome [18] | Potency [19]

CC#Cc1cc(C)nc(Nc2ccccc2)n1
inactive: outcome [1] | Potency [2] | Potency [3] | Potency [7] | outcome [8] | outcome [20] | Potency [9] | Potency [10] | outcome [11] | outcome [12] | outcome [13] | Potency [14] | Potency [15] | Potency [16] | Potency [17] | outcome [18] | Potency [19]
